High-throughput results: PubChem, several laboratories
Hits are enriched below; roughly 3.3% of the tested compounds scored in any of these assays.
ERa coact inh = ERα–SRC-1 coactivator interaction inhibitors, primary screen, biochemical, TR-FRET, ERα LBD, estradiol-bound; Estrogen receptor (Homo sapiens), P03372; AID 629, 2007; 1.7% of 86,000 active; TR-FRET ER-alpha LBD / SRC-1 peptide; inhibition, % at 25.6 µM; in the data active = inhibition above about 50%
Target sequence (P03372 whole entry, looked up, the tested form may be a part): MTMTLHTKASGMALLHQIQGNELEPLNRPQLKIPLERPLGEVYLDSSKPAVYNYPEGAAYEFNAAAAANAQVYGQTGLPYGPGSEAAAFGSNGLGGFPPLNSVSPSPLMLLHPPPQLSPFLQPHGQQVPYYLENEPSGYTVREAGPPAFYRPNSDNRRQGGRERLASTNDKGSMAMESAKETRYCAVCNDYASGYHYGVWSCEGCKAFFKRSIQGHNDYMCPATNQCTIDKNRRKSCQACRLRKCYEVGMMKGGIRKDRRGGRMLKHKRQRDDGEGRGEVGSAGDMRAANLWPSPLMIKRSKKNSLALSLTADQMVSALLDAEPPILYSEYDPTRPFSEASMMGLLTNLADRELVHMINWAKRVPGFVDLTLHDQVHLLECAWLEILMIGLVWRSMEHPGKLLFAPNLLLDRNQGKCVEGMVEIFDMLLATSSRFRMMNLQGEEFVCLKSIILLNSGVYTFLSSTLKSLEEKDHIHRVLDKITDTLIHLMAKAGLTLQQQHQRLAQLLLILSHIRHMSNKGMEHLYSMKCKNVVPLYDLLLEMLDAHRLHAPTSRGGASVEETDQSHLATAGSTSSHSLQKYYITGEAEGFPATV
ERa SRC1 pot = enhancers of ERα–SRC-1 coactivator binding, primary screen, biochemical, TR-FRET, ERα LBD, low estradiol; coactivator binding (% of control), % at 25.6 µM; 1.3% of 86,000 active; TR-FRET ERalpha-LBD/SRC-Cy5 coactivator binding, 2 h; 100 = basal binding, no effect; AID 639, 2007; in the data active = activity above about 200%;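 also: binding measured in presence of low estradiol as agonist stimulus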
PLK1 kinase inh = human PLK1 kinase inhibitors, primary screen, biochemical, TR-FRET | Serine/threonine-protein kinase PLK1 (Homo sapiens), P53350 | recombinant PLK1 kinase, TR-FRET peptide phosphorylation | inhibition, % at 10 µM | 0.53% of 97,000 active;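 active = inhibition of 50% or more in the single-concentration screen; inactive = inhibition below 50%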
Smad3 inh = Smad3/FoxH1 peptide binding inhibitors, primary screen, biochemical, TR-FRET. Mothers against decapentaplegic homolog 3 (Homo sapiens), P84022. TR-FRET Smad3/Dy647-FoxH1 peptide binding, europium anti-His. inhibition, % at 25 µM. 0.29% of 88,000 active. AID 630, 2007;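 active = compounds that reduce the energy-transfer binding signal between the protein and its labelled peptide by more than half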
PLK1 PBD inh = Plk1 polo box domain binding inhibitors, primary screen, biochemical, fluorescence polarization | Serine/threonine-protein kinase PLK1 (Homo sapiens), P53350 | Plk1 PBD phosphopeptide binding | inhibition, %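 (tested at about 20 µM)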 | 0.13% of 97,000 active; in the data active = inhibition above about 34%, passing the limit was not always enough
ERb SRC1 inh = inhibitors of ERβ-SRC1 coactivator interaction, primary screen, biochemical, TR-FRET, ERβ LBD, SRC-1 peptide | Estrogen receptor beta (Homo sapiens), Q92731 | TR-FRET ER-beta LBD / SRC1-Cy5 peptide binding; receptor agonist-loaded with 1 µM estradiol | inhibition, % at 25.6 µM | 1.3% of 86,000 active;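 active = compounds whose percent inhibition of the receptor-coactivator binding signal exceeds about 50% in the single-dose screen, limit read from the data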
Hits are given with their value; - = inactive; . = no result given; [ ] = remark or other dose.

SMILES | ERa coact inh | ERa SRC1 pot | PLK1 kinase inh | Smad3 inh | PLK1 PBD inh | ERb SRC1 inh
Nc1nc(N)c2[nH]c(CNC3CCC(C(=O)O)CC3)nc2n1 (stereo not given) | . | . | . | - | . | .
Cc1cc(NC(c2cccnc2)c2ccc3cccnc3c2O)no1 (stereo not given) | - | - | - | - | - | -
CC(C)Cn1c(-c2csc3c2CCCC3)n[nH]c1=S | . | . | - | . | - | .
CSc1nc(NCc2ccco2)c2sc3nc(C(C)C)c4c(c3c2n1)CC(C)(C)OC4 | . | . | - | . | - | .
O=C(Cn1nc(Cc2cccnc2)c2ccccc2c1=O)N1CCN(C(=O)c2ccco2)CC1 | - | - | 61 | - | - | -
O=C(Cn1cnc2c(oc3ccccc32)c1=O)c1ccccc1 | - | 265.9[fluorescence artefact?] | - | - | - | -
Cc1nc2c(ccc3nc(NC(=O)c4ccc(S(=O)(=O)N(C)C)cc4)sc32)s1 | - | 241.3[fluorescence artefact?] | - | - | - | -
O=C(Nc1nnc(-c2ccc3c(c2)OCCO3)o1)c1ccc(Cc2ccccc2)cc1 | - | 350.9[fluorescence artefact?] | - | - | - | 64.5[fluorescence artefact?]
COc1ccc(C(=O)N2CCN(C(=O)Cc3ccccc3)CC2)cc1OC | - | - | - | - | - | -
N#C/C(=C(/O)C(=O)O)c1ccc(-c2cccc3ccccc23)cc1 | . | . | . | - | . | .
Clc1ccc(CSCCc2ccncc2)cc1Cl | . | . | . | - | . | .
COC(=O)c1sc(NC(=O)CSc2nc3cccnc3n2C2CCCCC2)nc1C | 72[fluorescence artefact?] | - | - | - | - | 61[fluorescence artefact?]
CCOc1ccc2nc(SCC(=O)c3ccc(C)s3)sc2c1 | - | 221.4 | - | - | - | -
COc1ccc2nc3sc(C(=O)NCc4cccs4)c(N)c3cc2c1 | 54[fluorescence artefact?] | - | - | - | - | -
CCC(C)n1c(C)nc2c(c1=O)c1nc3ccccc3nc1n2-c1ccc2c(c1)OCCO2 (stereo not given) | - | 256[fluorescence artefact?] | . | - | . | -
CCOC(=O)N1CCC(NC(=O)C2CCN(C(=O)N3CCOc4ccccc43)CC2)CC1 | - | - | 54.5 | - | - | -
N#CC1=C(SCC(=O)Nc2cccc3cccnc23)NC(=O)C(C#N)C12CCCCC2 (stereo not given) | 65.7[fluorescence artefact?] | - | - | - | - | 51.5
O=C(Cn1cnc2ccccc21)NCCCN1CCOCC1 | - | - | - | - | - | -
Cc1ccnc(NS(=O)(=O)c2ccc(NC(=O)Cc3cccs3)cc2)n1 | 67 | - | - | - | - | 62
COc1ccc(N2CCN(C(=O)CCCn3c(=O)[nH]c4ccsc4c3=O)CC2)cc1 | - | - | - | - | - | 75
Cc1cccc(NC(c2ccc(O)cc2)c2ccc3ccc(C)nc3c2O)n1 (stereo not given) | - | 320.4[fluorescence artefact?] | - | - | - | -
O=S1(=O)N=C(Nc2ccc(N3CCOCC3)cc2)c2ccccc21 | - | - | - | - | - | 51[fluorescence artefact?]
COc1ccccc1S(=O)Cc1ccc(C(=O)NCCc2ccc(Cl)cc2)o1 (stereo not given) | - | - | 59.9 | - | - | -
CCCSc1nc(C)c(-c2csc(C(C#N)=C3CCCC3)n2)cc1C#N | 68.7 | - | - | - | - | -
c1csc(Cc2nn3c(-c4n[nH]c5c4CCC5)nnc3s2)c1 | 86.7[fluorescence artefact?] | - | - | - | - | 62.3
SMILES | ERa coact inh | ERa SRC1 pot | PLK1 kinase inh | Smad3 inh | PLK1 PBD inh | ERb SRC1 inh
Cc1nnc(S(=O)(=O)c2ccc(N=Nc3c(N)nc(N)nc3N)cc2)s1 | . | . | . | - | . | .
CCCSc1nnc(Nc2ccccc2C)s1 | - | - | - | - | - | -
CC1CCN(c2cc(N3CCC(C)CC3)c([N+](=O)[O-])cc2/C=C(\C#N)c2nn(-c3ccccc3)c(N)c2C#N)CC1 | . | . | 55 | . | - | .
O=C(c1ccco1)[C@@H]1[C@@H]2C(=O)N(c3ccc(F)cc3)C(=O)[C@@H]2C2c3ccccc3C=CN21 (stereo not given in full) | 55[fluorescence artefact?] | - | - | - | - | -
COc1ccc(C2c3c(oc4ccccc4c3=O)C(=O)N2CC2CCCO2)cc1 (stereo not given) | - | - | - | - | - | -
Cc1ccc(-n2c(SCn3nnc4ccccc4c3=O)nnc2-c2cccnc2)c(C)c1 | 87[fluorescence artefact?] | - | . | - | . | -
O=c1c2[nH]c3ccccc3c2ncn1CCC1=CCCCC1 | - | 307.6[fluorescence artefact?] | - | - | - | -
CCOc1ccc(-n2cc(C(=O)NC(C)C)c3cc(OC)c(OC)cc3c2=O)cc1 | - | - | 54 | - | - | -
Cc1cc(NC(=O)c2ccc(Cn3nc(C)c(Br)c3C)o2)no1 | - | - | - | - | - | -
O=c1[nH]c2c(s1)C(c1ccc(O)cc1)C1C3CCC(C3)C1S2 (stereo not given) | 69.8 | - | - | - | - | -
O=c1c2c3nc4ccccc4nc3n(-c3ccc4c(c3)OCCO4)c2ncn1C1CCCC1 | - | - | . | - | . | -
Cn1c(=O)c2c(ncn2CCCNC2=CC(C)(C)CC(=O)C2)n(C)c1=O | - | - | - | - | - | 52
O=C(CSc1ncnc2ccccc12)Nc1ccc(N2CCOCC2)cc1 | - | - | . | - | . | -
COc1cccc(NC(=O)c2nnn(Cc3ccc(Br)cc3F)c2N)c1 | - | 270 | . | - | . | -
Cc1ccc(C(C(=O)NC2CCCCC2)N2CCN(C(=O)c3ccco3)CC2)cc1 (stereo not given) | - | - | - | - | - | -
Cc1[nH]nc2c1C(c1ccc(F)cc1)C(C#N)=C(N)O2 (stereo not given) | - | - | 57 | - | - | -
O=C(CN1CCN(S(=O)(=O)c2ccc(Cl)cc2)CC1)Nc1ccc2c(c1)OCCO2 | - | - | - | - | - | -
Cc1ccc(-n2c(C)cc(C3N=C(N)Nc4nc5ccccc5n43)c2C)c(C)c1 (stereo not given) | 53.1[fluorescence artefact?] | - | - | - | - | -
Cc1nc2c(c(=O)n1CC1CCCO1)c1nc3ccccc3nc1n2Cc1ccc2c(c1)OCO2 (stereo not given) | 69[fluorescence artefact?] | - | . | - | . | 58[fluorescence artefact?]
Cc1nc2ccccc2c(=O)n1/N=C/c1c(O)ccc2oc3c(c12)CCCC3 | 80 | - | - | - | - | -
CCN1CCC(C(N)=O)CC1 | - | - | - | - | - | 51.0
Cc1cc(Nc2ccccc2)nc(N2CCOCC2)n1 | - | - | - | - | - | -
O=C(CSc1oc(-c2ccccc2)nc1S(=O)(=O)c1ccc(F)cc1)NCC1CCCO1 (stereo not given) | - | - | - | - | - | -
c1nc(NCCc2cnc[nH]2)c2[nH]cnc2n1 | . | . | . | - | . | .
Cc1cccc(NC(=O)CSc2nc3ccccc3o2)c1 | . | . | - | . | - | .
SMILES | ERa coact inh | ERa SRC1 pot | PLK1 kinase inh | Smad3 inh | PLK1 PBD inh | ERb SRC1 inh
CCNC(=O)CSc1ncnc2sccc12 | 66.2[fluorescence artefact?] | - | - | - | - | -
COc1ccccc1S(=O)Cc1ccc(C(=O)NC2CCCC2)o1 (stereo not given) | - | - | - | - | - | -
c1ccc2c(c1)CCN2CCN1CCc2ccccc21 | - | - | . | - | . | -
C[C@@H](C(=O)O)/C(=C/c1ccc2c(c1)OCO2)C(=O)O | . | . | . | - | . | .
Cc1nc2ccccc2c2oc(C(=O)NCc3ccccn3)cc12 | - | - | . | - | . | -
CCOC(=O)C1=C(C)S/C(=C\N(C)C)C1=O | 53.9 | - | - | - | - | 73.3[fluorescence artefact?]
COc1ccc(N2CCN(C(=O)Cn3c(=O)[nH]c4ccsc4c3=O)CC2)cc1 | - | - | . | - | . | -
CC1(C)Cc2cccc(OCC(=O)Nc3cccnc3Cl)c2O1 | - | - | - | - | - | -
